# From PubChem BioAssay
# Many of the other results were omitted from the sample, so hits are more common in it than they were.
# Sm TGR block – qHTS Assay for the Inhibitors of Schistosoma Mansoni Peroxiredoxins; purified TGR, DTNB reduction, TNB absorbance 405 nm; Potency, µM (highest dose often 114 µM), without a hit: top-dose activity change, negative = inhibition, usual class: inhibitors; actives 3% (n = 360,000); AID 485364, 2010; note: potency is the fitted concentration of half-maximal effect; % is set by controls: 0 for no effect and ±100 for the full control effect; nearly all actives have a fitted effect of over 60% in size
#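 First, TGR (20 nM dispensed) and NADPH were mixed with compound. Second, a 15 min room-temperature incubation followed. Third, further NADPH and then DTNB were added to start the reaction. Finally, TNB absorbance was monitored kinetically.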
# Shiga toxin inh – A qHTS for Small Molecule Inhibitors of Shiga Toxin | Vero cells, Shiga toxin protein synthesis inhibition reporter | inhibition, % at 38.7 µM | actives 9.2% (n = 290,000) | AID 2315, 2010; in the data active = inhibition mostly above about 28%, no sharp cut-off; inactive = mostly below about 43%; note: 0% is about no effect
# CHX counter – Cycloheximide Counterscreen for Small Molecule Inhibitors of Shiga Toxin. AID 2314, 2010. actives 12% (n = 300,000). max response, %. cell reporter, cycloheximide protein synthesis inhibition counterscreen; in the data active = max response mostly above about 13%, no sharp cut-off; inactive = mostly below about 14%; note: read at 38.3 µM for the half of the compounds with a filed dose; 0% is about no effect
# LmPK inhibitor – qHTS Assay for Inhibitors of Leishmania Mexicana Pyruvate Kinase (LmPK); Q27686; purified LmPK, Kinase-Glo ATP luminescence, 1 h; Potency, µM (series often up to 57.5 µM), inactives show top-dose activity change, negative = inhibition, hits mostly inhibitors; actives 0.37% (n = 290,000); note: potency is the fitted concentration of half-maximal effect; % is set by controls: 0 for no effect and ±100 for the full control effect
#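 Purified LmPK (0.1 nM) with 0.5 mM PEP and 0.1 mM ADP in imidazole buffer pH 7.2 with MgCl2/KCl, 1 h at room temperature. ATP formed was read by luciferase luminescence and normalized to no-enzyme and uninhibited controls.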
# Giardia FBPA inh – qHTS Assay for Inhibitors of Fructose-1,6-bisphosphate Aldolase from Giardia Lamblia; A8B2U2; purified Giardia FBPA; Potency, µM (series often up to 59.6 µM), for the others: at the highest dose activity, negative = inhibition, actives largely listed as inhibitors; actives 0.71% (n = 290,000); note: potency is the fitted concentration of half-maximal effect; % is set by controls: 0 for no effect and ±100 for the full control effect; nearly all actives have a fitted effect of over 55% in size
# Target sequence (A8B2U2 whole entry, looked up): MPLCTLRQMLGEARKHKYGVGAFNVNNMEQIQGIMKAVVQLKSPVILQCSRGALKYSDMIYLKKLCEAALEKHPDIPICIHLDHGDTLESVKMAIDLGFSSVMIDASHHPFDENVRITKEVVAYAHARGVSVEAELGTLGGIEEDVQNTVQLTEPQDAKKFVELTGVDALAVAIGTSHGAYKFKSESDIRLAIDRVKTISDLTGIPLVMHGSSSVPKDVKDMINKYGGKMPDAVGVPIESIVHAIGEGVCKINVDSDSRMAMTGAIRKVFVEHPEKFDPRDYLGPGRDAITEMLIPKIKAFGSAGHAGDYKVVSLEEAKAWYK
#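 Giardia FBPA (40 nM reagent) was preincubated 10 min at RT with compound (up to 57.5 uM final), then substrate plus GAPDH/TPI/NAD/arsenate coupling system with diaphorase/resazurin was added; resorufin fluorescence (525/598 nm) was read after 20 min.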
# TbPYK inhibitor – qHTS of Trypanosoma Brucei Inhibitors | TbPYK enzyme, Kinase-Glo Plus ATP luminescence, 45 min | AID 624173, 2012 | Potency, µM (titrated, usually from 76.8 µM), for the others: at the top dose activity, negative = inhibition, hits mostly inhibitors | pyruvate kinase (Trypanosoma brucei), Q57TT1 | actives 0.12% (n = 410,000); note: potency is the fitted concentration of half-maximal effect; % is set by controls: 0 for no effect and ±100 for the full control effect; nearly all actives have a fitted effect of over 50% in size
#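 Luminescence from Kinase-Glo Plus, added after a 45-minute room-temperature reaction, served as the end-point read-out. The enzyme and substrate were preincubated with compound before ADP (130 uM final) initiated turnover. Concentration-effect curves came from normalized qHTS data.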
# An asterisk follows results filed as active; ? = inconclusive; · = no result shown; + = active, no number; [ ] = remark or other dose. Unless noted, calls come from the whole dose curve; as a rule, active = well fitted curve in the direction sought with a large enough effect; inconclusive = small, poorly fitted or top-dose-only effect, or another doubt; inactive = no such curve, though single readings can be large; an effect the other way counts as inactive or inconclusive.
SMILES,Sm TGR block,Shiga toxin inh,CHX counter,LmPK inhibitor,Giardia FBPA inh,TbPYK inhibitor
COC(=O)C1=C(C)N=c2s/c(=C3\C(=O)Nc4ccccc43)c(=O)n2C1c1ccccc1 (configuration not stated),50µM*,-4,-1,-4%,?,·
O=C(/C=C(\O)c1ccccc1)C(=O)NNC(=O)c1ccccc1[N+](=O)[O-],-1%,71*,17*,-3%,?,5%
Cc1cc(NC(=O)CCSc2ccccc2)ccc1Br,-11%,21,87*,6%,3%,-12%
COc1cccc(-n2nnnc2SCC(=O)NC2CCCCC2)c1,9%,36,34*,0%,·,0%
Cc1ccc(CNC(=O)CS(=O)(=O)Cc2nc(-c3ccccc3F)oc2C)cc1,-42%,10,7,4%,2%,7%
N/C(=N\OC(=O)COc1ccc([N+](=O)[O-])cc1)c1cccnc1,13%,15,-2,4%,5%,1%
Cc1ccccc1C(=O)c1cccn1CC(=O)NCCCN1CCCCC1,-7%,-5,-5,-6%,1%,-12%
CCOC(=O)c1ccc(Nc2nc3nonc3nc2Nc2cccc(C)c2C)cc1,2%,·,·,·,·,9%
CC(C)Oc1ccc(C(=O)Nc2ccc(N3CCCC3)cc2)cc1,?,27*,20*,1%,-8%,-13%
O=C(CSc1nnc(NC2CCCCC2)s1)Nc1ccc(N2CCOCC2)cc1,8%,41*,21*,-1%,-5%,7%
NC(=O)c1ccccc1NC(=O)CCCc1ccccc1,3%,·,20*,0%,-1%,1%
Cc1ccc(NC(=O)CSc2ncccc2C(=O)Oc2ccccc2Cl)cc1Cl,-11%,·,·,·,·,-11%
O=C(Nc1nc2ccccc2[nH]1)c1cccc(S(=O)(=O)N2CCOCC2)c1,-8%,42*,39*,3%,-7%,-10%
COc1ccc(CC(=O)Nc2nc(C)cs2)cc1OC,-12%,-13,-1,0%,9%,-1%
Nc1nnc(SCC(=O)Nc2ccc3c(c2)OCCO3)s1,-12%,16,24,-2%,0%,·
COc1cccc(NC(=O)c2sc(Cl)nc2C)c1,-18%,·,13*,-1%,4%,5%
COc1ccccc1OCCCC(=O)NCc1ccco1,-17%,-16,1,2%,0%,-6%
CC(=O)c1ccc(NC(=O)c2noc3c2CCC3)cc1,40µM*,64*,10,1%,1%,-3%
CCCNC(=S)N1CCC(C(=O)c2ccc3c(c2)OCCO3)CC1,-1%,29,10,-7%,-1%,-12%
O=[N+]([O-])c1ccc(CSC2=NCCS2)cc1,5%,·,27*,2%,3%,-9%
CO[C@H]1[C@@H](OC(N)=O)[C@H](O)[C@@H](Oc2ccc3c(O)c(NC(=O)c4ccc(O)c(CC=C(C)C)c4)c(=O)oc3c2C)OC1(C)C,·,·,·,·,7%[21.7 µM],-5%[33.2 µM]
FC(F)(F)c1ccc(-c2noc(-c3ccccc3)c2I)cc1,·,+,46*,·,6%,·
CC(=O)Oc1cc2c(C(=O)NCCCN3CCOCC3)c(C)oc2c2ccccc12,35µM*,9,11,2%,?,-17%
CC(C)Cc1cc(C(=O)NCc2ccc(Cl)cc2)no1,2%,·,·,·,·,1%
CCOC(=O)c1cnc(SC)nc1N,1%,-3,17*,-10%,-1%,5%
SMILES,Sm TGR block,Shiga toxin inh,CHX counter,LmPK inhibitor,Giardia FBPA inh,TbPYK inhibitor
O=C(NCc1nc2ccccc2[nH]1)c1c(F)cccc1F,9%,·,·,·,·,3%
COC/C=C/C1=CC2=CC(=O)C(C)(OC(=O)c3cnc4ccccc4n3)C(=O)C2=CN1CC1CC1 (configuration not stated),·,·,·,-1%[11.5 µM],?,-8%
CN1CCc2c(sc3c2C(=O)NC(c2ccccc2)N3)C1 (configuration not stated),-19%,+,20*,2%,?,-8%
O=C(Nc1ccccc1)O[C@@H]1C[C@H]2CCC(=O)N3CC[C@@H](C1)[C@@H]23,-27%,38*,31*,-5%,9%,·
c1ccc(Oc2cccc(OCCn3cncn3)c2)cc1,-6%,11,-2,-14%,?,2%
O=C(CN1CCN(Cc2ccccc2Cl)C1=O)NCc1ccccc1Cl,5µM*,·,·,·,·,-2%
COc1cccc(CN2CCCN(CC(=O)Nc3ccc4c(c3)OCCO4)S2(=O)=O)c1,5%,·,·,·,·,-1%
